In assay [1] the target is Sphingosine kinase 1 (Homo sapiens) (UniProt Q9NYA1). The settings on record: at 1 µM.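 Note: mean SPHK1 inhibition value reported from the GSK PKIS kinase panel screen.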
The target of assay [2] is T1, Sphingosine kinase 2 (Homo sapiens) (UniProt Q9NRA0).
T1 sequence (whole entry): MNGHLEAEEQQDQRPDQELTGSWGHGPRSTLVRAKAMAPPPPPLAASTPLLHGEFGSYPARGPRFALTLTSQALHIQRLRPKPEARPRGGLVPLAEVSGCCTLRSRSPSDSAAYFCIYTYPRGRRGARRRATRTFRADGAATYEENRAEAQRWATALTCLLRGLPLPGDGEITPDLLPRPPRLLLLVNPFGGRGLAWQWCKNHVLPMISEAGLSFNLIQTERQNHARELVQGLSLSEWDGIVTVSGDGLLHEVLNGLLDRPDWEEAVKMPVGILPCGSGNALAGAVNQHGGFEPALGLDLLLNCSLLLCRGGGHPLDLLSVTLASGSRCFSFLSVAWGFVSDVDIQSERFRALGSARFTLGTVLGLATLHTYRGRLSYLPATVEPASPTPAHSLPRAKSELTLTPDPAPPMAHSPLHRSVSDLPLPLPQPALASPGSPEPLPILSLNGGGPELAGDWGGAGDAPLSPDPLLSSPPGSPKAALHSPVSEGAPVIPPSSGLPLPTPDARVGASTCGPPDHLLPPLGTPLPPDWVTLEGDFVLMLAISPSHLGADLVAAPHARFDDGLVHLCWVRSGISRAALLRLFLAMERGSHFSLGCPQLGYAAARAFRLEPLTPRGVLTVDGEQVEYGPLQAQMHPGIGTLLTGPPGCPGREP
The settings on record: at 0.1 µM.

Assay [3] deals with T1, Sphingosine kinase 2 (Homo sapiens). Conditions: at 1 µM.
In assay [4] the target is Casein kinase II subunit alpha (Homo sapiens) (UniProt P68400). The settings on record: at 0.1 µM.
Assay [5] shares this target. Conditions: at 1 µM.
For assay [6], the target named is T2, Inhibitor of nuclear factor kappa-B kinase subunit alpha (Homo sapiens) (UniProt O15111).
T2 sequence (whole entry): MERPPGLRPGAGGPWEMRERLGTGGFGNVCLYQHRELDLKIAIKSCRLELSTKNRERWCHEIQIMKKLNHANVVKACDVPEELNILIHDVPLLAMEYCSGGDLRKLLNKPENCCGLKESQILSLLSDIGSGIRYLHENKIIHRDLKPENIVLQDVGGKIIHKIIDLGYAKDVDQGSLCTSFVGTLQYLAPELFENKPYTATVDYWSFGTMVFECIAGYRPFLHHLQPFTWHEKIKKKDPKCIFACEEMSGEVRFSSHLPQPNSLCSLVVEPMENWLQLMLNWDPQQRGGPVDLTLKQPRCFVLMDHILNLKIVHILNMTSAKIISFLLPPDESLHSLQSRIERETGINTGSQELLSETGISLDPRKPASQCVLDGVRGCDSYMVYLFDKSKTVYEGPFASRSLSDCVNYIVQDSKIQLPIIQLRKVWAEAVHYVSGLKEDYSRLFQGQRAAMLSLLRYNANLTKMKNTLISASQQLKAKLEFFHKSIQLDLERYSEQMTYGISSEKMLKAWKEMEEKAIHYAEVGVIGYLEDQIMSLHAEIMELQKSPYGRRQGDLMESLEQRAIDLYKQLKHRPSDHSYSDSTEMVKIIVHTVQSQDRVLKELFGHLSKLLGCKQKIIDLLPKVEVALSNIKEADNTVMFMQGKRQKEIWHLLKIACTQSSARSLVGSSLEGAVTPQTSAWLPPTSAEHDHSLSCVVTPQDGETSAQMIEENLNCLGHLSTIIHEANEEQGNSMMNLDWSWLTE
The settings on record: at 0.1 µM.

Assay [7] concerns the target T2, Inhibitor of nuclear factor kappa-B kinase subunit alpha (Homo sapiens). Conditions: at 1 µM.
The target in assay [8] is T3, Inhibitor of nuclear factor kappa-B kinase subunit beta (Homo sapiens) (UniProt O14920).
T3 sequence (whole entry): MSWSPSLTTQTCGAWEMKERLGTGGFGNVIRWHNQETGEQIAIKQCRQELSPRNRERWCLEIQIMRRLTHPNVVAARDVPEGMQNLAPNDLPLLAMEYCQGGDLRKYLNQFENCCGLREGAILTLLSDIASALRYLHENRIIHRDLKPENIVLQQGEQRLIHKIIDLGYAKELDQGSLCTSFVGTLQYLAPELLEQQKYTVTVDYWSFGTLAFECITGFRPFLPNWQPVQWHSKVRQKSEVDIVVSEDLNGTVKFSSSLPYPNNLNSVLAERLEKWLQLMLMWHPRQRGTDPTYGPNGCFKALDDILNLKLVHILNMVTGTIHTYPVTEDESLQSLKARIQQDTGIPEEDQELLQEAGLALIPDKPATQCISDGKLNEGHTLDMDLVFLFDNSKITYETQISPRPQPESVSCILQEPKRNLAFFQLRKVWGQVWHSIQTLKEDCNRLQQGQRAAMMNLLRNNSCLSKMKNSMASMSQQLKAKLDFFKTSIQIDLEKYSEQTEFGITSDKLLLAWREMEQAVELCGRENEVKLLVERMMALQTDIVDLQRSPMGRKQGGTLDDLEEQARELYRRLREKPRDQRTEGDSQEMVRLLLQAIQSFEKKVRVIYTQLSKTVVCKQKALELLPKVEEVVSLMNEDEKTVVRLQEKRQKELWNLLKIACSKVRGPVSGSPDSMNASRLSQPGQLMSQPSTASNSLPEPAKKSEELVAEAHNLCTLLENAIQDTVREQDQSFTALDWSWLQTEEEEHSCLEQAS
The settings on record: at 0.1 µM.

Assay [9] addresses T3, Inhibitor of nuclear factor kappa-B kinase subunit beta (Homo sapiens). Conditions: at 1 µM.
For assay [10], the target named is T4, Inhibitor of nuclear factor kappa-B kinase subunit epsilon (Homo sapiens) (UniProt Q14164).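 Note: mean inhibition of IKKε reported, from the GSK PKIS dataset.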
T4 sequence (whole entry): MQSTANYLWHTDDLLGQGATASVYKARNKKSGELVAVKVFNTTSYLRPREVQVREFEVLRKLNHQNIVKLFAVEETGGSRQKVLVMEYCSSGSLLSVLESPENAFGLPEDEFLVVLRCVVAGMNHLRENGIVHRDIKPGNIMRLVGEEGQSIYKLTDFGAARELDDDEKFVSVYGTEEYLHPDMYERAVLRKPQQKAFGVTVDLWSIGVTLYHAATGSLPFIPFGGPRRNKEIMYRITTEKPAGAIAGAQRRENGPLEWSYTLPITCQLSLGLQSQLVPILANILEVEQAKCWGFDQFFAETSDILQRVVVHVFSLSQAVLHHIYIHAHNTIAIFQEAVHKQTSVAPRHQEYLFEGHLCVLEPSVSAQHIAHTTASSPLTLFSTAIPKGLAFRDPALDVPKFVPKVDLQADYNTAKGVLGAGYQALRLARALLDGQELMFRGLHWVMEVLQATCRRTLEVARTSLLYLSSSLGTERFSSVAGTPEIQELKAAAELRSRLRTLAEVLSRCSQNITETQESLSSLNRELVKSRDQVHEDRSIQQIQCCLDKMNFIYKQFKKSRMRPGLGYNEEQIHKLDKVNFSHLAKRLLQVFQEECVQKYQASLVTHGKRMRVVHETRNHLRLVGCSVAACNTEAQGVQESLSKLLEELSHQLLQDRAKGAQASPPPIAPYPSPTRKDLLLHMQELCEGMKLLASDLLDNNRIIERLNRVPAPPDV
Conditions: at 0.1 µM.

Sphingosine kinase 1 (Homo sapiens), sequence (Q9NYA1 whole entry): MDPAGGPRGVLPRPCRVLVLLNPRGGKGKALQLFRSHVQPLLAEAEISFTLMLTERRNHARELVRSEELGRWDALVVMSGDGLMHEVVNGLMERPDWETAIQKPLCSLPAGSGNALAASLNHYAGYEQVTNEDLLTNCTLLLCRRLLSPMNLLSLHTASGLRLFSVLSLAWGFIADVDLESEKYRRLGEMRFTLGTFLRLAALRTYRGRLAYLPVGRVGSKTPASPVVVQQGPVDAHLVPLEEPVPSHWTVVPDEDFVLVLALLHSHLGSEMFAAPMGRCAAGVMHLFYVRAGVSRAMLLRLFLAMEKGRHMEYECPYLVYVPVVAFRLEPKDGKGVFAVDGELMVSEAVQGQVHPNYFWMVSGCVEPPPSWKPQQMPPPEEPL
Casein kinase II subunit alpha (Homo sapiens), sequence (P68400 whole entry, looked up): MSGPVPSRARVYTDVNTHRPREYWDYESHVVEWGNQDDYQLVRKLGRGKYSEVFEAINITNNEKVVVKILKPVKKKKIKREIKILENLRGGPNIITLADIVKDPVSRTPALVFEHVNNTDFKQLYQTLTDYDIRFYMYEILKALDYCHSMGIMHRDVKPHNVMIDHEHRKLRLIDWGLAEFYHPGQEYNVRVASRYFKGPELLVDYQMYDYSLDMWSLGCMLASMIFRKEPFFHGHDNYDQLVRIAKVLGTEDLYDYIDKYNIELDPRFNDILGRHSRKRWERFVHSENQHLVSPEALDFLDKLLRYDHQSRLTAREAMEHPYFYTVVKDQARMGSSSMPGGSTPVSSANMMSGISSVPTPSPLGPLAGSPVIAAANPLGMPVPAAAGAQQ

Turning to `CCn1c(-c2nonc2N)nc2cncc(C(=O)N3CC[C@H](N)C3)c21`, the inhibition – broadly, the drop in the measured response relative to a control, in per cent – is -5.44% in assay [1]; 0.23% in assay [2]; -0.8% in assay [3]; 3.78% in assay [4]; 3.7% in assay [5]; 14% in [6]. For the same molecule, the inhibition in [7] was 18.8%; in [8] it was 7.24%; in [9], 5.79%; in assay [10] it was 13.8%.
As for `Cc1ccc(C(=O)NC2CCCCC2)cc1-c1ccc(C(=O)NCC2CC2)cc1`, the inhibition in assay [1] was -0.86%; in assay [2], -0.91%; in assay [3], -1.61%; in assay [4], 0.66%; in assay [5] it was -5.06%; in assay [6], -3.35%. Besides, the inhibition in assay [7] was -8.02%; in [8], 3.29%; in assay [9] it was -2.31%; in assay [10] it was 1.75%.
Take `Nc1ncnc2occ(-c3ccc(NC(=O)Nc4cc(C(F)(F)F)cc(C(F)(F)F)c4)cc3)c12`: the inhibition is -0.76% in [1]; 1.12% in assay [2]; -0.25% in assay [3]; 0.36% in [4]; -5.3% in assay [5]; -5.23% in assay [6]. Also, the inhibition in [7] is -3.15%; in assay [8], -0.04%; in assay [9], 1.07%; in assay [10], -2.4%.
Take `COC(=O)Nc1nc2cc(Oc3ccc(NC(=O)Nc4cccc(C(=O)O)c4)cc3)ccc2[nH]1`: the inhibition is -2.52% in assay [1]; 0.52% in [2]; -0.25% in assay [3]; 1.52% in [4]; 8.32% in [5]; 5.47% in assay [6]. Moreover, the inhibition in assay [7] is -3.86%; in [8] it was 1.26%; in assay [9], 2.79%; in assay [10], 3.11%.
Take `NS(=O)(=O)c1ccc(N/N=C2\C(=O)Nc3ccc(C(=O)NCCc4c[nH]cn4)cc32)cc1`: the inhibition was -1.01% in [1]; 1.57% in [2]; 0.18% in assay [3]; 6.03% in assay [4]; 18.6% in [5]; 10.2% in [6]. The inhibition in [7] came out at 13%; in assay [8], 4.11%; in [9], 3.92%; in [10], 7.82%.
Turning to `CCn1c(-c2nonc2N)nc2c(C#CC(C)(C)O)nc(CN3CCCC3)cc21`, the inhibition in assay [1] is 0.08%; in [2] it was 2.01%; in assay [3] it was 1.13%; in assay [4], -0.41%; in assay [5], 0.78%; in [6], -1.06%. The inhibition in assay [7] was 0.78%; in [8], -1.14%; in [9], -3.01%; in assay [10], 5.75%.
With `Nc1nc(-c2ccc3c(c2)C(=Cc2cc(Br)c(O)c(Br)c2)C(=O)N3)cs1`, the inhibition in assay [1] was -0.49%; in assay [2] it was -0.01%; in [3], 0.02%; in assay [4], 2.7%; in assay [5] it was 24.1%; in [6], 9.67%. Moreover, the inhibition in assay [7] is 2.3%; in assay [8] it was 0.26%; in assay [9], 0.06%; in assay [10] it was -3%.
On to `CC(C)=Cc1cccc2c1/C(=N/Nc1ccc(S(N)(=O)=O)cc1)C(=O)N2`, for which the inhibition in assay [1] amounted to 3.96%; in assay [2], 0.66%; in assay [3] it was 0.76%; in [4], 1.84%; in assay [5] it was 10.6%; in assay [6] it was 3.49%. For the same molecule, the inhibition in assay [7] was 3%; in assay [8] it was 1.01%; in assay [9], 2.88%; in assay [10], 5.72%.
`O=C1NC(=O)C(c2ccccc2Cl)=C1Nc1cccc(O)c1`: the inhibition in assay [1] is -1.02%; in assay [2], 0.69%; in assay [3], -0.36%; in assay [4] it was 0.98%; in assay [5], 0.1%; in assay [6], 3.36%. Besides, the inhibition worked out at 1.21% in [7], 3.78% in assay [8], 3.39% in assay [9] and 1.96% in [10].

The record behind these values is ChEMBL document CHEMBL1961873, “Compounds: GSK PKIS; Assays: Nanosyn kinase panel” (2012).
